Test [1] can be described thus: qHTS assay for small molecule agonists of the antioxidant response element (ARE) signaling pathway measured by Nrf2-dependant transcriptional activity - cell viability counter screen (AID 720653; active means well fitted curve in the direction sought with a large enough effect in the repeat runs; an effect the other way counts as inactive or inconclusive; further: potency means the concentration at half of the fitted maximal effect; on max response: on the % scale 0 is the no-effect control and ±100 the full control effect). The conditions noted are these: ARE-bla HepG2 viability, CellTiter-Glo ATP luminescence, 16 h; max response: stronger effect = lower value. In outline: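 Cytotoxicity counter screen: intracellular ATP quantified by CellTiter-Glo luminescence in the same ARE-bla HepG2 plates, after 16 h compound exposure and a 2 h beta-lactamase substrate step.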
(In general: qHTS replaces the single test concentration by a dilution series.)

Test [2] is described as follows: qHTS Assay for Identifying Gametocytocidal Compounds (AID 743244). Further: potency means the concentration at half of the fitted maximal effect.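 On max response: on the % scale 0 is the no-effect control and ±100 the full control effect; actives lower the fluorescent signal which means gametocytes are killed.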 The conditions noted are these: P. falciparum 3D7 stage III-V gametocytes, alamarBlue, 72 h; max response: stronger effect = lower value. The method, boiled down:
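A resazurin-based viability read-out was applied to mature P. falciparum gametocytes: 72 h compound treatment, then 24 h dye incubation, with falling fluorescence signalling gametocytocidal effect.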

Test [3] can be described thus: qHTS assay for cell viability of HEK293 cells (AID 743288). Further: nearly all actives have a fitted effect of over 50% in size. Further: potency means the concentration at half of the fitted maximal effect. On max response: on the % scale 0 is the no-effect control and ±100 the full control effect. The conditions noted are these: ATP luminescence (CellTiter-Glo), 18 h; max response: stronger effect = lower value. In outline: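 Parental HEK293 cells were seeded at 2,000 cells/well, rested at least 5 h at 37 C, then exposed to compounds in DMSO for 18 h at 37 C. Viability was read as ATP-dependent luciferase luminescence after 30 min at room temperature.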

The nature of test [4]: qHTS assay for cell viability of the p53RE-bla HCT-116 cell line (AID 743292). Further: nearly all actives have a fitted effect of over 55% in size. Further: potency means the concentration at half of the fitted maximal effect. The method, boiled down: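 In this qHTS counter-screen, metabolically competent p53RE-bla HCT-116 cells were counted via their ATP content. Compounds were applied for 16 h at 37 C and luciferase-coupled luminescence was measured.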
The nature of test [5]: qHTS profiling for inhibitors of Plasmodium falciparum (3D7) proliferation (AID 743322).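 Further: infected erythrocytes exposed to compound for 72 h before lysis; 100% = DMSO vehicle wells and 0% = 0.29 µM artemisinin.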 The conditions noted are these: P. falciparum 3D7 proliferation; at 28.7 µM (top of the series) unless noted. In outline: (§1)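 Erythrocytes infected with P. falciparum (0.3% parasitemia, 2.5% hematocrit) incubated with compounds 72 h at 37 C, 5% CO2. Lysis with saponin/Triton buffer containing SYBR Green I, overnight at room temperature in the dark; DNA fluorescence (485/535 nm) normalised to 0.29 uM artemisinin and DMSO.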

The nature of test [6]: qHTS profiling for inhibitors of Plasmodium falciparum (DD2) proliferation (AID 743323; call rule not given here). The conditions noted are these: lower = more inhibition; at 28.7 µM (top of the series) unless noted. In outline:
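Parasite proliferation measured via DNA-dye fluorescence, as uninfected erythrocytes lack DNA. Cultures at 0.3% parasitemia and 2.5% hematocrit incubated 72 h with compound; signal scaled between vehicle and 0.29 uM artemisinin wells.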

Test [7] can be described thus: qHTS profiling of the MIPE4 collection as inhibitors of Plasmodium falciparum (3D7) proliferation (AID 743344; call rule not given here;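 further: scaled between DMSO vehicle wells and 0.29 µM artemisinin as full inhibition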). The conditions noted are these: P. falciparum 3D7 in erythrocytes, SYBR Green DNA fluorescence, 72 h; at 28.5 µM (top of the series) unless noted. In outline: as §1
A short description of test [8]: qHTS profiling of the MIPE4 collection as inhibitors of Plasmodium falciparum (DD2) proliferation (AID 743345; call rule not given here). The conditions noted are these: P. falciparum Dd2 in erythrocytes, SYBR Green DNA, 72 h; at 28.5 µM (top of the series) unless noted. The method, boiled down:
as §1

Test [9] in a line: qHTS profiling of the MIPE4 collection as inhibitors of Plasmodium falciparum (DD2) proliferation (Rep 2) (AID 743346; call rule not given here). The conditions noted are these: P. falciparum Dd2 in erythrocytes, SYBR Green DNA, 72 h; at 28.5 µM (top of the series) unless noted. The method, boiled down:
as §1

The nature of test [10]: qHTS profiling of the MIPE4 collection as inhibitors of Plasmodium falciparum (HB3) proliferation (AID 743347; call rule not given here;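 further: plate controls were DMSO vehicle wells for no effect and artemisinin wells for full effect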). The conditions noted are these: P. falciparum HB3 in erythrocytes, SYBR Green DNA, 72 h; at 28.5 µM (top of the series) unless noted. The method, boiled down: as §1
A short description of test [11]: High-throughput drug toxicity screening in the BPDCN cell line Gen2.2 (AID 1224824; call rule not given here;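 further: cells exposed to compounds for 48 h before reading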). Conditions: Gen2.2 BPDCN cells; at 45.8 µM (top of the series) unless noted. The method, boiled down:
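Gen2.2 cells (500/well) in phenol red-free RPMI with 10% FBS were exposed to compounds for 48 h at 37 °C, 5% CO2. Viability was read by CellTiter-Glo luminescence and normalized to DMSO (100%) and 9.2 uM bortezomib (0%).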

Test [12] can be described thus: High-throughput drug toxicity screening in the BPDCN cell line Cal-1 (AID 1224825; call rule not given here). Conditions: Cal-1 BPDCN cell viability, qHTS; at 45.8 µM (top of the series) unless noted. The method, boiled down: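 500 Cal-1 cells/well, RPMI + glutamine + 10% FBS (phenol red-free); cpd added by pin tool; 48 h, 37C, 5% CO2; CTG 15 min RT, lumi read. Normalised: DMSO 100%, bortezomib 9.2 uM 0%.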

A short description of test [13]: qHTS assay for measurement of the activity of small molecule inhibitors on Zika virus induced Caspase-3 activity in human iPSC derived neural progenitor cells (hNPCs) (AID 1224857). Further: nearly all actives have a fitted effect of over 65% in size. Further: potency means the concentration at half of the fitted maximal effect. The method, boiled down:
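Quantitative HTS format: human iPSC neural progenitors, 1 h compound pretreatment, ZIKV 2 FFU/cell for 6 h at 37 C. Percent inhibition derived from luminescent caspase-3/7 signal between uninfected and infected controls.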

Test [14] is described as follows: qHTS assay for measurement of the activity of small molecule inhibitors on Zika virus induced Caspase-3 activity in human astrocytoma cells (AID 1224859). Further: potency means the concentration at half of the fitted maximal effect. The method, boiled down: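 Readout is luminescence from Caspase-Glo 3/7 added after a 6 h ZIKV infection (2 FFU/cell) of compound-pretreated (1 h) SNB-19 cells; data expressed as % inhibition versus uninfected and infected wells.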

Test [15] is described as follows: qHTS Screen of the MIPE 4.0 Collection Against Ewings Sarcoma (RDES) (AID 1259252). Further: nearly all actives have a fitted effect of over 35% in size. Further: potency means the concentration at half of the fitted maximal effect. The method, boiled down:
(§2)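 CellTiter-Glo luminescence after 48 h compound exposure (titration) gave viability; percent activity used DMSO-treated cells as no inhibition and medium-only wells as full inhibition. Cells grown in RPMI/5% FBS, dosed 4 h post-seeding.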

A short description of test [16]: qHTS Screen of the MIPE 4.0 Collection Against Ewings Sarcoma (TC71) (AID 1259253). Further: nearly all actives have a fitted effect of over 40% in size. Further: potency means the concentration at half of the fitted maximal effect. The method, boiled down: as §2
The nature of test [17]: qHTS Screen of the MIPE 4.0 Collection Against Ewings Sarcoma (EW8) (AID 1259255). Further: nearly all actives have a fitted effect of over 35% in size. Further: potency means the concentration at half of the fitted maximal effect.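 On viability: 100% = DMSO-treated cells and 0% = medium-only wells without cells.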 The method, boiled down:
as §2

For test [18], the target named is T1, Hexokinase-4 (Homo sapiens) + Glucokinase regulatory protein (Homo sapiens) (UniProt P35557+Q14397). Briefly: qHTS assay for inhibitors of recombinant human GCK-GKRP interaction: Diaphorase-coupled assay (AID 743205). In outline:
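GST-GCK (10 nM) with FLAG-GKRP (10 nM), 5 mM glucose and 0.4 mM ATP in pH 7.6 Hepes; compounds preincubated 20 min with substrate. G6PDH/diaphorase coupling converts resazurin to resorufin, read kinetically (ex 525/em 590 nm) for 30 min.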

Test [19] concerns the target T1, Hexokinase-4 (Homo sapiens) + Glucokinase regulatory protein (Homo sapiens). Briefly: qHTS assay for inhibitors of recombinant human GCK-GKRP interaction: ADP-Glo assay (AID 743206).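 Further: plate controls were DMSO plus enzyme for no effect and no enzyme for full effect.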 The method, boiled down: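 GST-GCK and FLAG-GKRP (15 nM each in the dispensed mix, with 2 uM S6P) react with 0.4 mM ATP and 5 mM glucose (final) in Hepes pH 7.6 for 60 min at room temperature. ADP is measured by ADP-Glo luminescence.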

Test [20] has the same target. In words: qHTS assay for inhibitors of recombinant human GCK-GKRP interaction: HTRF assay (AID 743207).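 Further: 0% = DMSO with GCK present and -100% = DMSO wells lacking GCK.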 The method, boiled down:
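GST-GCK and FLAG-GKRP (5 nM each) were combined with 2 uM S6P in pH 7.1 Hepes/MgCl2/KCl/DTT buffer, then compound and anti-FLAG XL665/anti-GST K antibodies were added. After 60 min at room temperature, HTRF 665/615 nm emission was read.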

Values joined by “and” are separate entries in the source; they are usually repeats but may differ in a detail not shown here. Equal values may be shown once. Results filed as inconclusive are left out. Active and inactive are the calls of the source. Unless noted, the call rests on the fitted dose curve; in most records, active means well fitted curve in the direction sought with a large enough effect; inconclusive means small, poorly fitted or top-dose-only effect, or another doubt; inactive means no such curve, though single readings can be large; an effect the other way counts as inactive or inconclusive.

The text below walks through data of PubChem BioAssay (NCATS).

T1 sequence (P35557 whole entry, looked up): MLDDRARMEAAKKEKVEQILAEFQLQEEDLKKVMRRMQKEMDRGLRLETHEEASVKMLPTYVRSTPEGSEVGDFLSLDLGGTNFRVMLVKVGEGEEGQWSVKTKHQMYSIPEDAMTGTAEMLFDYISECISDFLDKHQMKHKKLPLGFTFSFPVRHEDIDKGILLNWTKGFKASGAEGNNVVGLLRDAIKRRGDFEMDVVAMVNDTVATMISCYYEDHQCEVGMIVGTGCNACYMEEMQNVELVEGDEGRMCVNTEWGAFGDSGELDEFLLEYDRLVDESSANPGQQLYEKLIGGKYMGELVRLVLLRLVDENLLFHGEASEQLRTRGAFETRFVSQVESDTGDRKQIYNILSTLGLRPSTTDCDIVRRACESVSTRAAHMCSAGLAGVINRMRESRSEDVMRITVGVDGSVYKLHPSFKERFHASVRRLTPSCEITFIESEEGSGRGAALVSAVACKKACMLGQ
T1 sequence (Q14397 whole entry, looked up): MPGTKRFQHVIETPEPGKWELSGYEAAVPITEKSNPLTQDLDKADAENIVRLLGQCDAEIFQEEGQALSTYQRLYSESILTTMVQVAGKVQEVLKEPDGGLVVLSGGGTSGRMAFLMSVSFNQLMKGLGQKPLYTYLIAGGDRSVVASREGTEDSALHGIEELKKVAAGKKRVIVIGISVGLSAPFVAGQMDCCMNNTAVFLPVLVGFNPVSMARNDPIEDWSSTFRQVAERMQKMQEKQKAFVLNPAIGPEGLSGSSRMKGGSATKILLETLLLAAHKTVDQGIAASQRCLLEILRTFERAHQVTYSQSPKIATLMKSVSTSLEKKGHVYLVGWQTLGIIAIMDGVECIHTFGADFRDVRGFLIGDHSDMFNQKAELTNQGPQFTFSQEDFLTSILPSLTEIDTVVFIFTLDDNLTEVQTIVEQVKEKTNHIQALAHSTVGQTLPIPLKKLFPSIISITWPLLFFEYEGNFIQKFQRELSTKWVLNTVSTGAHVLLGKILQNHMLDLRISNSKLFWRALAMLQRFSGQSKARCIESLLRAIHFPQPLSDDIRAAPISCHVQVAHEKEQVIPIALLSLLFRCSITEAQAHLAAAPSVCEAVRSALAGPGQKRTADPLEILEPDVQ

In the case of `CN(C)c1ccc2nc3ccc(=[N+](C)C)cc-3sc2c1`, the Potency in test [1] is 10 µM (active); in test [2], 166 nM (active) and 303 nM (active); in test [3] it was 11.2 µM (active); in test [4], 28.2 µM (active); in test [15], 2.35 µM (active); in test [16] it was 3.72 µM (active). Further, in [17], the Potency was 4.69 µM (active). This compound also gave a remaining parasite growth % (stronger effect = lower value) in test [5] of 1.85% [at 57.5 µM]. Also, the activity, percent of control in test [6] turned out to be 3.2% [at 57.5 µM]. Moreover, the parasite growth, % of DMSO control in [7] is 60.1% and 20%. For the same compound, in [8], the parasite growth remaining, % of DMSO control (lower = more inhibition) is 16.9% and 18.5%. For the same compound, the parasite growth, % of control (lower = inhibition) in [9] is 6.81% and 13.3%. Moreover, the growth, % of control in test [10] is 43.4% and 10.1%. In addition, the cell viability, % of control (lower = more cytotoxic) in test [11] worked out at 10.9%. Further, in test [12], the viability (% of control) turned out to be 8.34%. In addition, the Potency result in test [13] and in test [14] was “inactive” each time.

On to `C[C@H](Cn1cnc2c(N)ncnc21)OCP(=O)(O)O`, for which the parasite growth, % of DMSO control in test [7] was 171%. The parasite growth remaining, % of DMSO control (lower = more inhibition) in test [8] was determined as 112%. For the same compound, in test [9], the parasite growth, % of control (lower = inhibition) turned out to be 107%. In test [10], this compound gave a growth, % of control of 612%. The cell viability, % of control (lower = more cytotoxic) in test [11] came to 168%. The viability (% of control) in [12] was 130%. Besides, the Potency entry in test [13], in test [14], in test [15], in test [16] and in [17] was “inactive” throughout.

For the compound `O=C(c1ccccc1)c1ccc2n1CCC2C(=O)O` (configuration not stated), the result in test [18], in [19] and in test [20] was inactive. The compound further displayed a parasite growth, % of DMSO control in test [7] of 67.8%. Besides, the parasite growth remaining, % of DMSO control (lower = more inhibition) in [8] turned out to be 107%. For the same compound, in [9], the parasite growth, % of control (lower = inhibition) was found to be 121%. The growth, % of control in test [10] was found to be 104%. In test [11], the cell viability, % of control (lower = more cytotoxic) turned out to be 14.8%. Further, the viability (% of control) in test [12] was 15.1%. Also, the Potency in test [13] is 18.7 µM (active); in test [14], 16.6 µM (active); in test [15] it was 3.32 µM (active); in test [16], 4.18 µM (active); in test [17], 6.62 µM (active).

In the case of `CCN(CC)CCOc1ccc(Nc2ncc3cc(-c4c(Cl)cccc4Cl)c(=O)n(C)c3n2)cc1`, in [5], the remaining parasite growth % (stronger effect = lower value) stood at 0.673%. The compound also gave an activity, percent of control in test [6] of 1.4%. In [7], this compound displayed a parasite growth, % of DMSO control of 6.09%. Further, the parasite growth remaining, % of DMSO control (lower = more inhibition) in [8] worked out at 8.57%. For the same compound, in test [9], the parasite growth, % of control (lower = inhibition) was 10.6%. In test [10], this compound had a growth, % of control of 4.26%. Moreover, the cell viability, % of control (lower = more cytotoxic) in [11] was 4.53%. Besides, in [12], the viability (% of control) was found to be 2.59%. The Potency entry in [13] and in test [14] was “inactive” in each case. The values for the Potency in test [15], in test [16] and in test [17] were 1.87 µM (active), 3.32 µM (active) and 0.235 µM (active), respectively.

In the case of `O=C(OC1C[C@H]2CC[C@@H](C1)[N+]21CCCC1)C(O)(c1ccccc1)c1ccccc1` (some centres not stated), in test [2], the max response is -10.3% (inactive). In test [10], this compound displayed a growth, % of control of 17.4%. In addition, the cell viability, % of control (lower = more cytotoxic) in [11] worked out at 120%. The viability (% of control) in test [12] was 99.2%. For the same compound, the Potency result in test [13], in test [14], in test [15], in test [16] and in test [17] was “inactive” each time.

For `O=C(O)c1cccnc1Nc1cccc(C(F)(F)F)c1`, the result in test [18], in test [19] and in test [20] was inactive. Moreover, in test [7], the parasite growth, % of DMSO control came to 83.9%. Further, in test [8], the parasite growth remaining, % of DMSO control (lower = more inhibition) is 87.2%. Besides, the parasite growth, % of control (lower = inhibition) in test [9] was 77.4%. Also, the growth, % of control in test [10] was 74%. Also, the cell viability, % of control (lower = more cytotoxic) in test [11] is 122%. The viability (% of control) in [12] is 88.7%. Besides, the Potency result in [13], in [14], in [15], in test [16] and in test [17] was “inactive” each time.

Regarding `NS(=O)(=O)c1cc(C(=O)O)c(NCc2ccco2)cc1Cl`, the max response is 0.113% (inactive) and -9.05% (inactive) in test [1]; 3.33% (inactive) in [2]; 5.51% (inactive) and -8.33% (inactive) in test [3]. For the same compound, the Potency result in test [4], in test [13], in test [14], in test [15], in [16] and in [17] was “inactive” in each case. The same compound displayed a parasite growth, % of DMSO control in [7] of 58.2%. Further, the parasite growth remaining, % of DMSO control (lower = more inhibition) in test [8] worked out at 103%. Further, the growth, % of control in test [10] came out at 84.6%. Further, in test [11], the cell viability, % of control (lower = more cytotoxic) was 75.9%. Further, the viability (% of control) in [12] was 108%.
